Holding throughout (test): DAPPL (digital affinity profiling via proximity ligation, sequencing); 10 mM Tris-HCl pH 7.5, 50 mM NaCl, 1 mM DTT, 4% glycerol, room temperature, 30 min; GST-TFs on glutathione beads, 16-mer random dsDNA library, 0.1% formaldehyde crosslink after washing; high values mean tight binding
One test deals with T1, FLI1 (Homo sapiens, UniProt Q01543 1-452).
T1 sequence: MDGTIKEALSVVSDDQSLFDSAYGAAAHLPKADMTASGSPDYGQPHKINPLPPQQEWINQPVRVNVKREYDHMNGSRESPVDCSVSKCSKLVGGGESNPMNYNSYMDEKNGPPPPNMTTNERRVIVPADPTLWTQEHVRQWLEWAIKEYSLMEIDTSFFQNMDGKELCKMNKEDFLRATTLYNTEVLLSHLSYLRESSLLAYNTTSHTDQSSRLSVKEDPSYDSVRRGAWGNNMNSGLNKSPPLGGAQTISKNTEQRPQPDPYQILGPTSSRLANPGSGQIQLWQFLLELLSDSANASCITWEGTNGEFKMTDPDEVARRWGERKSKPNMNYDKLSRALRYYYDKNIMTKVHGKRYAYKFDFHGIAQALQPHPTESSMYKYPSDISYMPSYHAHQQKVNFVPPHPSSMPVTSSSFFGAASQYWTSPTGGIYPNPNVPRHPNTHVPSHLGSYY
As to conditions: protein: recombinant; tags: N-terminal GST; dsDNA, one strand shown. A digest of the protocol:
(§1)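 Sequencing on an Illumina NextSeq500 followed washing, crosslinking with 0.1% formaldehyde, proximity ligation (BsaI/T4 ligase, 1 h, 37 °C) and PCR amplification of pools that had been incubated for 30 min at room temperature with 200 nmole of a random double-stranded 16-mer DNA library in Tris/NaCl/DTT/glycerol buffer. Each pool held DNA-barcoded human transcription factors, expressed in yeast as GST fusions and captured on glutathione beads, plus a tag-only sample. Binding signal is a hexamer's read frequency for a factor divided by its frequency in the tag-only sample.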

For another test, the target named is T2, ELK1 (Homo sapiens, UniProt P19419 1-428).
T2 sequence: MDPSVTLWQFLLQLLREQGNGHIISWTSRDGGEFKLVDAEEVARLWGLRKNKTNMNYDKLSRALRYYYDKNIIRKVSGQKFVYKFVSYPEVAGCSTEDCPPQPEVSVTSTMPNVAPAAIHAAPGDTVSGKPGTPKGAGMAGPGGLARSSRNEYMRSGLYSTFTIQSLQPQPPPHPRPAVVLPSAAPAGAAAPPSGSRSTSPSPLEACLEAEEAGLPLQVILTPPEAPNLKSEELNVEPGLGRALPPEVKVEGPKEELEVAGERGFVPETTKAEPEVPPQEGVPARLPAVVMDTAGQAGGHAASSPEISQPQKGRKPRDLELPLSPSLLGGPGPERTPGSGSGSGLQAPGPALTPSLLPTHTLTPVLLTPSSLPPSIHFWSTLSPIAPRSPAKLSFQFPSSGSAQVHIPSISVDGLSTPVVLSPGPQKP
The following applies: protein: recombinant; tags: N-terminal GST; dsDNA, one strand shown. A digest of the protocol: as §1

The target of another test is T3, GABPA (Homo sapiens, UniProt Q06546 1-454).
T3 sequence: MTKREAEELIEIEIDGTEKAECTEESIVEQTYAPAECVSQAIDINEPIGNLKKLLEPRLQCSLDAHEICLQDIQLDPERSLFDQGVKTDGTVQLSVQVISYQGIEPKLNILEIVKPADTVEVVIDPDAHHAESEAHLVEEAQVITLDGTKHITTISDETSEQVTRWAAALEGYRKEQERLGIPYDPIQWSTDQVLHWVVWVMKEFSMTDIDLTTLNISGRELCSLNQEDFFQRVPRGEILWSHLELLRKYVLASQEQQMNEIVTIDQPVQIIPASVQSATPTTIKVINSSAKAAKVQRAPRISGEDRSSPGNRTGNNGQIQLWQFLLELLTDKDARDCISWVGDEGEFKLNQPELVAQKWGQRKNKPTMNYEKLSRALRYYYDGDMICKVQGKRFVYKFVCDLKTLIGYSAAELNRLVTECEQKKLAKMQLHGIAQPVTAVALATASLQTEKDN
As to conditions: protein: recombinant; tags: N-terminal GST; dsDNA, one strand shown. A digest of the protocol: as §1

A further test deals with T4, ERG (Homo sapiens, UniProt P11308 1-479).
T4 sequence: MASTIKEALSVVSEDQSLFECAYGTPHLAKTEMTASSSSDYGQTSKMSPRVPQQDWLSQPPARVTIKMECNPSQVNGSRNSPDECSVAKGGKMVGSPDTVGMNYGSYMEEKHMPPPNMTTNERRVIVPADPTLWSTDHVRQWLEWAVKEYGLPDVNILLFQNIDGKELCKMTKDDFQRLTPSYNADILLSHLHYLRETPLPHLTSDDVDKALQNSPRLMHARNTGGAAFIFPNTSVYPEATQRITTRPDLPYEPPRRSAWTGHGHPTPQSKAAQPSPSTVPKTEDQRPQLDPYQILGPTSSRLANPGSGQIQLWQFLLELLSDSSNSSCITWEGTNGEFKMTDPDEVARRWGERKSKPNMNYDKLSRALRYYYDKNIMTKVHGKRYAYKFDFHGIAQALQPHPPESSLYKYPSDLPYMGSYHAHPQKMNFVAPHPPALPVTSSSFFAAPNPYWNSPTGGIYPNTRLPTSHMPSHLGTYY
The following applies: protein: recombinant; tags: N-terminal GST; dsDNA, one strand shown. The method in brief: as §1

The target of a further test is ELF1 (Homo sapiens, UniProt P32519 1-619). The following applies: protein: recombinant; tags: N-terminal GST; dsDNA, one strand shown. The method in brief:
as §1

The target of a further test is T5, EHF (Homo sapiens, UniProt Q9NZC4 1-300).
T5 sequence: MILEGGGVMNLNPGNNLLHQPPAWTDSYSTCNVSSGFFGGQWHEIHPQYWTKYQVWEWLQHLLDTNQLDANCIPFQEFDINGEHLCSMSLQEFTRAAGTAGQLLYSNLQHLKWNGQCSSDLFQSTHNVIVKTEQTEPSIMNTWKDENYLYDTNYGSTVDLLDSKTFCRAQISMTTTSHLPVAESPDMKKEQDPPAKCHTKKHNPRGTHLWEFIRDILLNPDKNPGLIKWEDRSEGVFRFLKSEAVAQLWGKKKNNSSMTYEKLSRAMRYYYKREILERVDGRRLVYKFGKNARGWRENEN
As to conditions: protein: recombinant; tags: N-terminal GST; dsDNA, one strand shown. A digest of the protocol: as §1

Another test deals with SPI1 (Homo sapiens, UniProt P17947 1-270). The following applies: protein: recombinant; tags: N-terminal GST; dsDNA, one strand shown. The method in brief: as §1
The next test deals with SPIB (Homo sapiens, UniProt Q01892 1-262). The following applies: protein: recombinant; tags: N-terminal GST; dsDNA, one strand shown. The method in brief: as §1
Another test concerns the target T6, ELK3 (Homo sapiens, UniProt P41970 1-407).
T6 sequence: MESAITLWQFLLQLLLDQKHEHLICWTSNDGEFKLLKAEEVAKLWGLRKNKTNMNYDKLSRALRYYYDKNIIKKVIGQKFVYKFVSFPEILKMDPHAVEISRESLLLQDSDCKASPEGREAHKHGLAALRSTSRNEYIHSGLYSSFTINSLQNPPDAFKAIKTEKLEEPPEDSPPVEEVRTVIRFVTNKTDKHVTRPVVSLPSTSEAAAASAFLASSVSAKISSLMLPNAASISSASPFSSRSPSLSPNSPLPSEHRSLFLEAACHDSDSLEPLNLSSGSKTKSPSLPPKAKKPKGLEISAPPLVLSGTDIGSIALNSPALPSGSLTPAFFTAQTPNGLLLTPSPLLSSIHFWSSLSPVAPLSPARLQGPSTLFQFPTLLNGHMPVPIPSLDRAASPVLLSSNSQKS
As to conditions: protein: recombinant; tags: N-terminal GST; dsDNA, one strand shown. A digest of the protocol: as §1

The target of the next test is T7, FEV (Homo sapiens, UniProt Q99581 1-238).
T7 sequence: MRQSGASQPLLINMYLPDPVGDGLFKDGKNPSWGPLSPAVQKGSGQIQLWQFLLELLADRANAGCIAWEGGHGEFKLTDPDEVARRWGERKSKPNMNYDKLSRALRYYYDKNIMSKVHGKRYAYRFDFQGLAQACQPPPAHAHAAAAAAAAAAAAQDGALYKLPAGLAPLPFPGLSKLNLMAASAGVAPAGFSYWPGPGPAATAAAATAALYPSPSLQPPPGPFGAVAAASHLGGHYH
As to conditions: protein: recombinant; tags: N-terminal GST; dsDNA, one strand shown. The method in brief:
as §1

The next test addresses ETV5 (Homo sapiens, UniProt P41161 1-510). The following applies: protein: recombinant; tags: N-terminal GST; dsDNA, one strand shown. The method in brief: as §1
The target of another test is HSF1 (Homo sapiens, UniProt Q00613 1-529). The following applies: protein: recombinant; tags: N-terminal GST; chain copies: 3; dsDNA, one strand shown. The method in brief: as §1
Another test concerns the target T8, SPIC (Homo sapiens, UniProt Q8N5J4 1-248).
T8 sequence: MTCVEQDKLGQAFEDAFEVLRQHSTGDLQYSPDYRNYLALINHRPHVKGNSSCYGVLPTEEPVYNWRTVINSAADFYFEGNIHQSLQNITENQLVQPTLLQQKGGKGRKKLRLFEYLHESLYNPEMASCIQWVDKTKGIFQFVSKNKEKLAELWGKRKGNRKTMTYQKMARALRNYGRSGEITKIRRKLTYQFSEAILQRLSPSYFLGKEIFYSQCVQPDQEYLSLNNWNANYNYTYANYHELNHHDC
The following applies: protein: recombinant; tags: N-terminal GST; dsDNA, one strand shown. A digest of the protocol: as §1

The target in another test is ELF4 (Homo sapiens, UniProt Q99607 1-663). As to conditions: protein: recombinant; tags: N-terminal GST; dsDNA, one strand shown. A digest of the protocol:
as §1

A further test concerns the target T9, ELK4 (Homo sapiens, UniProt P28324-2 1-405).
T9 sequence: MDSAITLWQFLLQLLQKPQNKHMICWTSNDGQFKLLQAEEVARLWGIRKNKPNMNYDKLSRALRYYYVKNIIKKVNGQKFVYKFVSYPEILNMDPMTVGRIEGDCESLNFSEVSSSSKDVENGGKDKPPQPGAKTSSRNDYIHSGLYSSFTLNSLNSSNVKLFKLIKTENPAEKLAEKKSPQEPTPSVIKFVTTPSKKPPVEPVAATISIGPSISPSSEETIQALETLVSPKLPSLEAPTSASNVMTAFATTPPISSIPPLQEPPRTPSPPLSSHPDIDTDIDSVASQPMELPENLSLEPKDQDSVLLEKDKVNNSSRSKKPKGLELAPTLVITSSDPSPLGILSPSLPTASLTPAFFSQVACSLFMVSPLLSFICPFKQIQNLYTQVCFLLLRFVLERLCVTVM
The following applies: protein: recombinant; tags: N-terminal GST; dsDNA, one strand shown. A digest of the protocol:
as §1

In another test the target is T10, ETV2 (Homo sapiens, UniProt O00321 1-342).
T10 sequence: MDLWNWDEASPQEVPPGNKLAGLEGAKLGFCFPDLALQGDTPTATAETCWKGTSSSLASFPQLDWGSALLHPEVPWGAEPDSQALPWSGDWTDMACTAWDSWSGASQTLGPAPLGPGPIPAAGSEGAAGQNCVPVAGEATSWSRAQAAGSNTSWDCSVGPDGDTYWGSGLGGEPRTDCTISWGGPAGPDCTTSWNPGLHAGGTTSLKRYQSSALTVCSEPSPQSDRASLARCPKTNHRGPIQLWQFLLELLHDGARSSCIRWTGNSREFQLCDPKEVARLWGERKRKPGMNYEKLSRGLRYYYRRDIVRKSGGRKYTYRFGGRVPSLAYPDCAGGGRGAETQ
As to conditions: protein: recombinant; tags: N-terminal GST; dsDNA, one strand shown. A digest of the protocol: as §1

For another test, the target named is T11, ELF3 (Homo sapiens, UniProt P78545 1-371).
T11 sequence: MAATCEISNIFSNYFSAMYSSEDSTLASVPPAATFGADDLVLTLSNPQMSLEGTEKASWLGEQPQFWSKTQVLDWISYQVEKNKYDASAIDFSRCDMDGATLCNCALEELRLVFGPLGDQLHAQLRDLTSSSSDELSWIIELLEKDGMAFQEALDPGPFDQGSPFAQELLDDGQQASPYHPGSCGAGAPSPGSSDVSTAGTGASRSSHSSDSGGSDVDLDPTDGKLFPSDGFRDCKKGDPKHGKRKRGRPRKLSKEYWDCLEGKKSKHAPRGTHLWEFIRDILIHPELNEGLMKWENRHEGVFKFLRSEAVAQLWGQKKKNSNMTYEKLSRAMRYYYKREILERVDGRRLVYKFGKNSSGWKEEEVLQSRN
The following applies: protein: recombinant; tags: N-terminal GST; dsDNA, one strand shown. The method in brief: as §1

In the next test the target is ETV1 (Homo sapiens, UniProt P50549 1-477). As to conditions: protein: recombinant; tags: N-terminal GST; dsDNA, one strand shown. A digest of the protocol:
as §1

Sequence of ETV5 (P41161 whole entry): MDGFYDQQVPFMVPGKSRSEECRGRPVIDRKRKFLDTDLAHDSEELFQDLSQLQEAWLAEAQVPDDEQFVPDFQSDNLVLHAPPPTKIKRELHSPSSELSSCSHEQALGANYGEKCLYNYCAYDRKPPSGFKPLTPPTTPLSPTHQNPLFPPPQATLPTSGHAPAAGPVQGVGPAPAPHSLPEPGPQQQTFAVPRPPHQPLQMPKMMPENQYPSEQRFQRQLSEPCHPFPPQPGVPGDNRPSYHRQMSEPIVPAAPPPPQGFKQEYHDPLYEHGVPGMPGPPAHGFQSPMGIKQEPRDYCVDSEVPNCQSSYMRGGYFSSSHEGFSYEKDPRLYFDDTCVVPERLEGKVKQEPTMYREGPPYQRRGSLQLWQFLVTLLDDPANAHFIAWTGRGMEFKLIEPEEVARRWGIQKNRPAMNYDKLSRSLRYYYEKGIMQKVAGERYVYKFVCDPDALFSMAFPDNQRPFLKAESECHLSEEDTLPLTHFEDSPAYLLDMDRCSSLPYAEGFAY
Sequence of SPIB (Q01892 whole entry): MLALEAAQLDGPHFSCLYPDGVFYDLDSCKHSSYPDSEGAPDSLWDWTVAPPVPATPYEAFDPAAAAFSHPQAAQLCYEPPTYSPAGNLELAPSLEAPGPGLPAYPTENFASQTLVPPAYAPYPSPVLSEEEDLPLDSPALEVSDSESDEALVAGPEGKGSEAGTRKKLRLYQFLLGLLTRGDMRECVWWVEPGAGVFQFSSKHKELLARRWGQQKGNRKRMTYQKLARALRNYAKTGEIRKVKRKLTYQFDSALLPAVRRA
Sequence of ETV1 (P50549 whole entry): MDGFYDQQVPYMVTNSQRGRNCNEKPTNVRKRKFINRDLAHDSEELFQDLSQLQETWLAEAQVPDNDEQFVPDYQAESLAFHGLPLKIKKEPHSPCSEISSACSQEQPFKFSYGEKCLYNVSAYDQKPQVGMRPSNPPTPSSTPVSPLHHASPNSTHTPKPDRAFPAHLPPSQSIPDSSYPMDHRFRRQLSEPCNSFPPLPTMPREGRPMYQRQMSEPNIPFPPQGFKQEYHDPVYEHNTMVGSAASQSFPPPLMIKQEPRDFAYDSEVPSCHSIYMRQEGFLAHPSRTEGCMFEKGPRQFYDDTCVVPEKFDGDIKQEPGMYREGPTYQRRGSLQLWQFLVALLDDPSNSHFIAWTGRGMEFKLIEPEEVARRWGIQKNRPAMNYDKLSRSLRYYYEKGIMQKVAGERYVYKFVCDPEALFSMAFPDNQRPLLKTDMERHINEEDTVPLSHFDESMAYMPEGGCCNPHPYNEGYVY
Sequence of ELF1 (P32519 whole entry): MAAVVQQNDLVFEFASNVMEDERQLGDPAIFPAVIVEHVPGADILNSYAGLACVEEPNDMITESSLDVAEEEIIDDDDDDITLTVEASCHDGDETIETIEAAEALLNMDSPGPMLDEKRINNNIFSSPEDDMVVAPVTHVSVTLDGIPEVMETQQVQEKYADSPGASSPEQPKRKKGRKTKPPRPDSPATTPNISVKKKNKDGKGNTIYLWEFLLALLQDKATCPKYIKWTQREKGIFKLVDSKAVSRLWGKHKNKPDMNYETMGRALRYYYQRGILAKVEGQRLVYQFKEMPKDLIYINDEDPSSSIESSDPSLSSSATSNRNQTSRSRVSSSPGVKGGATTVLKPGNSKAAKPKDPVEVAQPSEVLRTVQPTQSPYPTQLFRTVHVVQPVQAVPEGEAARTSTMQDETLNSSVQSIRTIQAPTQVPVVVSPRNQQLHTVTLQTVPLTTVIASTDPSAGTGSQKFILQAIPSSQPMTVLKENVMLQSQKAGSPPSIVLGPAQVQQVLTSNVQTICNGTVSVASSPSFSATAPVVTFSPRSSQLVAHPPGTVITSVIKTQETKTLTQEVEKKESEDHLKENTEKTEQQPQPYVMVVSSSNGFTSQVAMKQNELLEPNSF
Sequence of HSF1 (Q00613 whole entry): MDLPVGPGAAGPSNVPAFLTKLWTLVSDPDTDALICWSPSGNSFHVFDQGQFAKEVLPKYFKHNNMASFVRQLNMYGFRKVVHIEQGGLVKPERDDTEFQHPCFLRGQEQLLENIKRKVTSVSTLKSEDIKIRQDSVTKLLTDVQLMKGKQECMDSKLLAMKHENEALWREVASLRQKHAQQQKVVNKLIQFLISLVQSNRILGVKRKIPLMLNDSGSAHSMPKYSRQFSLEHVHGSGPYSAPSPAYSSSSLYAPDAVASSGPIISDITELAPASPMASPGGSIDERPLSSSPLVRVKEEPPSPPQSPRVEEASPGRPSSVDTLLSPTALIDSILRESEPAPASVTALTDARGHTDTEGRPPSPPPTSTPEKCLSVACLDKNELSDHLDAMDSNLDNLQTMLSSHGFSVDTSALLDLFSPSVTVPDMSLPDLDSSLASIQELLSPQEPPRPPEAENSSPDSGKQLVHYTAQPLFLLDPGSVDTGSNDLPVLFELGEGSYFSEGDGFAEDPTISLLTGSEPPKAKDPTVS
Sequence of ELF4 (Q99607 whole entry): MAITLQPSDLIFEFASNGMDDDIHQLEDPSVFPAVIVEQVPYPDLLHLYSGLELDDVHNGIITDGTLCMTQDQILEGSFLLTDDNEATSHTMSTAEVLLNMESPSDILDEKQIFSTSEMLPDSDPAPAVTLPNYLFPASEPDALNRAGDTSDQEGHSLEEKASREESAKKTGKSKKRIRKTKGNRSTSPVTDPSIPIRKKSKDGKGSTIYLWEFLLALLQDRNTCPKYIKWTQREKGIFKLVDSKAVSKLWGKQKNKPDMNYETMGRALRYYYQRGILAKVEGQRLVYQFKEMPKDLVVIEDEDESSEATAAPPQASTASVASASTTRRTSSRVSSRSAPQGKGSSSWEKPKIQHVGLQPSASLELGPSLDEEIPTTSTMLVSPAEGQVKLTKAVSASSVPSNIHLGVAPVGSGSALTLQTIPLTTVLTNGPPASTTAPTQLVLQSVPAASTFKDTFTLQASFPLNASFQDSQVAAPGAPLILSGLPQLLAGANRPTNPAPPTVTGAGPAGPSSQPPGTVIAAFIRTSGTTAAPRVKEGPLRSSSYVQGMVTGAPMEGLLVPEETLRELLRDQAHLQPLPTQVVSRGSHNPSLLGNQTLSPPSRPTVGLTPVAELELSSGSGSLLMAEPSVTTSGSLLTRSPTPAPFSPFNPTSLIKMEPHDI

Consider CTCGCC, for which the binding signal with FLI1 is 1.16 fold enrichment (6-mer frequency, TF over GST control); in the test with ELK1, 1.38 fold enrichment (6-mer frequency, TF over GST control); with GABPA, 1.26 fold enrichment (6-mer frequency, TF over GST control); with ERG, 1.21 fold enrichment (6-mer frequency, TF over GST control); in the test with ELF1, 1.25 fold enrichment (6-mer frequency, TF over GST control); with EHF it was 1.19 fold enrichment (6-mer frequency, TF over GST control). Moreover, the binding signal was 1.17 fold enrichment (6-mer frequency, TF over GST control) in the test with SPI1; 1.24 fold enrichment (6-mer frequency, TF over GST control) in the test with SPIB; 1.25 fold enrichment (6-mer frequency, TF over GST control) with ELK3; 1.21 fold enrichment (6-mer frequency, TF over GST control) with FEV; 1.23 fold enrichment (6-mer frequency, TF over GST control) in the test with ETV5; 1.06 fold enrichment (6-mer frequency, TF over GST control) with HSF1. The binding signal with SPIC is 1.2 fold enrichment (6-mer frequency, TF over GST control); with ELF4 it was 1.29 fold enrichment (6-mer frequency, TF over GST control); in the test with ELK4, 1.31 fold enrichment (6-mer frequency, TF over GST control); with ETV2 it was 1.32 fold enrichment (6-mer frequency, TF over GST control); with ELF3 it was 1.43 fold enrichment (6-mer frequency, TF over GST control); in the test with ETV1 it was 1.26 fold enrichment (6-mer frequency, TF over GST control).

Values taken from PMC7862700, “An all-to-all approach to the identification of sequence-specific readers for epigenetic DNA modifications on cytosine”.
